Reference: PubChem BioAssay (NCI)
This is part of a sample that, as a whole, favours compounds with a hit. Of some 79,000 tested, about 15% had one in any assay. Activity calls are given as the source filed them. No stated cut-off is given here; in the data, active means growth inhibition above about 70%; inactive means the rest. Where a SMILES comes first, the peptide text is derived from it. [ ]: non-standard residue; d: D form. The star is where a group is joined. Cbz = O=C(OCc1ccccc1)*; Nva = CCC[CH](N)C(=O)O

Experiments:
[1] = NCI Yeast Anticancer Drug Screen. Data for the rad50 strain (AID 155);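 further: 0% = growth of vehicle-only cultures of the same strain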; conditions: S. cerevisiae rad50 strain growth inhibition; at 50.0 µM; active compounds read high
Outline: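 DNA repair mutant yeast, compound exposure, growth read-out; inhibition is taken relative to vehicle.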

[2] = NCI Yeast Anticancer Drug Screen. Data for the mec2-1 strain (AID 157); conditions: S. cerevisiae mec2-1 strain, at 50.0 µM, active compounds read high
Outline: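 Cells of the genetically defined mec2-1 yeast strain are incubated with test compound. Inhibition of growth is calculated against vehicle-treated controls.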

[3] = NCI Yeast Anticancer Drug Screen. Data for the sgs1 mgt1 strain (AID 161);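 further: 0% = growth of cultures given vehicle only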; conditions: S. cerevisiae sgs1 mgt1 strain, at 50.0 µM, active compounds read high
Outline: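 Inhibition of yeast growth, normalised to vehicle-treated controls, is reported for a strain bearing genetic alterations in DNA damage repair.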

[4] = NCI Yeast Anticancer Drug Screen. Data for the cln2 rad14 strain (AID 165);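 further: 0% = growth equal to vehicle treated cultures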; conditions: S. cerevisiae cln2 rad14 strain, at 50.0 µM, active compounds read high
Outline: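 The screen exposed genetically defined yeast (cln2 rad14) to test compounds and scored growth inhibition relative to vehicle-treated controls.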

[5] = NCI Yeast Anticancer Drug Screen. Data for the bub3 strain (AID 167); conditions: S. cerevisiae bub3 mutant strain, at 50.0 µM, active compounds read high
Outline: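 In this screen, a yeast mutant lacking normal mitotic checkpoint function is challenged with compound. Relative growth versus vehicle gives the inhibition value.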

[6] = NCI Yeast Anticancer Drug Screen. Data for the mlh1 rad18 strain (AID 175); conditions: S. cerevisiae mlh1 rad18 strain growth inhibition; at 50.0 µM; active compounds read high
Outline: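 Compound-treated yeast growth, normalised to vehicle controls. Strain bears defined DNA repair mutations.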

Measured: growth inhibition

C=CCNC(=S)N(C)Cc1ccccc1Cl
inactive: [1] -7.2% | [2] 35.5% | [3] 34.8% | [4] -25.9% | [5] 36.4% | [6] 33.6%

O=C(Nc1ccccc1)Oc1ccc(/C=N/Sc2cccc([N+](=O)[O-])c2)cc1
inactive: [1] 67.1% | [2] 60.6% | [4] 21.2% | [6] 62.2%
active: [3] 73.8% | [5] 73.8%

CCCCOC(C)OCCCC
inactive: [1] 9.3% | [2] -6.35% | [3] -3.4% | [4] 5.2% | [5] 5.65% | [6] -17%

Cn1c2ccccc2c2c3c(ccc21)C(=O)c1ccccc1C3=O
inactive: [1] 6.85% | [2] -3.9% | [3] 7.15% | [4] -62.6% | [5] 8.2% | [6] -2.5%

CCOC(=O)Nc1ccc(C2OCCS2)cc1 (stereo not drawn)
inactive: [1] 1.05% | [2] -21.6% | [3] 9.45% | [4] -0.65% | [5] -19.8% | [6] 10.2%

O=C(O)C1CCN(C(=O)Cc2c3ccccc3cc3ccccc23)CC1
inactive: [1] 20.9% | [2] 3.9% | [3] -3.45% | [4] -2.5% | [5] -6.85% | [6] 22.7%

CC(CO)(CO)N1C(=O)C2C3c4ccccc4C(c4ccccc43)C2C1=O (stereo not drawn)
inactive: [1] -2% | [2] 1.05% | [3] 1.65% | [4] -3.15% | [5] -3.95% | [6] -28.7%

CC1OC(OC2C(OC(=O)[C@]34CCC(C)(C)C[C@H]3C3=CC[C@@H]5[C@@]6(C)CC[C@H](OC7OC(CO)C(O)C(O)C7OC7OC(CO)C(O)C(O)C7O)C(C)(C)[C@@H]6CC[C@@]5(C)[C@]3(C)CC4)OCC(O)C2O)C(O)C(O)C1OC1OCC(O)C(O)C1O (stereo partly drawn)
inactive: [1] -24.8% | [2] -41.2% | [3] -44.5% | [4] -33.8% | [5] -32.8% | [6] -23.1%

CN(C)CCCc1cccc2[nH]c3c(c12)CN(C)CC3
inactive: [1] 22% | [2] -5% | [3] 23.6% | [4] 7.85% | [5] 7.45% | [6] -26%

C=CC/C=C/CCC
inactive: [1] 34.6% | [2] -2.7% | [3] -7.85% | [4] -21.8% | [5] -2.4% | [6] -9.7%

C/C(=N\NC(N)=O)c1cc2cc([N+](=O)[O-])ccc2oc1=O
inactive: [1] -2.2% | [2] 23.6% | [3] 16.1% | [4] -7.85% | [5] -12.6% | [6] 8.5%

Cc1cccc(C2=N/C(=C\c3ccccc3)C(=O)O2)c1
inactive: [1] 7.15% | [2] 7.5% | [3] 18.8% | [4] 10.8% | [5] 5.75% | [6] 5.35%

C=CCC(CC=C)(C(=O)Nc1ccc2nc(C)cc(N)c2c1)C(=O)Nc1ccc2nc(C)cc(N)c2c1
inactive: [1] 2.05% | [2] 24.7% | [3] 22.1% | [4] 20.1% | [5] 12.4% | [6] -10.1%

CCCC(NC(=O)OCc1ccccc1)C(=O)NC(CCSC)C(N)=O (stereo not drawn) (Cbz-[Nva]-Met-NH2; configuration not given here)
inactive: [1] 28.2% | [2] -5.35% | [3] -5.95% | [4] 5.6% | [5] -4.6% | [6] -27.9%

CCc1nc2c(c(=O)n(C)c(=O)n2C)n1C
inactive: [1] -2.65% | [2] -4.15% | [3] -8.45% | [4] -3.85% | [5] 2.85% | [6] -7.5%

O=C(NCCN1CCCCC1)c1ccc(I)cc1
inactive: [1] 9.2% | [2] 0.95% | [3] 24.8% | [4] 10.2% | [5] 22.4% | [6] 8.6%

Nc1ccccc1N1C(=O)C(Cl)=C(Cl)C1=O
inactive: [1] 39.5% | [2] 5.4% | [3] 21.5% | [4] 14.2% | [5] 3% | [6] 44%

C/C(=N\NC(N)=O)C(C)(C)O
inactive: [1] 26.8% | [2] 16.9% | [3] 7.7% | [4] 12.4% | [5] 11.5% | [6] 13.6%

OCCOc1ccc(C(Cc2ccccc2)N(CCO)CCO)cc1 (stereo not drawn)
inactive: [1] -10.1% | [2] 2.15% | [3] 7.5% | [4] -12.6% | [5] 4.7% | [6] -1.45%

CCCCCCCC(=O)N1C2CN3C4=C(C(=O)C(N)=C(C)C4=O)C(COC(N)=O)C3(OC)C21 (stereo not drawn)
inactive: [1] 18.6% | [2] 13.1% | [3] 30.4% | [4] 20.8% | [5] 19.1% | [6] 47.1%

C/C=C/C=c1/[nH]c(=O)/c(=C\C)[nH]c1=O
inactive: [1] -6.85% | [2] -5.15% | [3] -10.6% | [4] -21.5% | [5] 0.95% | [6] -14.2%

Nc1[nH]n(-c2ccccc2)c(=O)c1C1c2ccccc2Sc2ccccc21
inactive: [1] 8.7% | [2] 11.2% | [3] 16.4% | [4] -66.6% | [5] 15.2% | [6] 16.2%

CNC(=O)OCc1c(COC(=O)NC)c(-c2ccc(C(C)(C)C)cc2)n(C)c1C
inactive: [1] 3.45% | [2] 12.9% | [3] 5.5% | [4] -2.75% | [5] 15.8% | [6] 22.1%

CC1(C)COC(c2ccc3ccccc3c2)OC1
inactive: [1] 26% | [2] 10.7% | [3] -6.2% | [4] -21.9% | [5] 35.4% | [6] -5.8%

C[n+]1cccc(C(=O)O)c1
inactive: [1] 5.25% | [2] 2.75% | [3] 8.65% | [4] -9.05% | [5] 17.8% | [6] 10.1%

CC(C)(N)CNCC(C)(C)N
inactive: [1] 6.9% | [2] -3.65% | [3] -0.2% | [4] -5.8% | [5] -0.45% | [6] -2.1%

C(=Nc1ccc2ccccc2c1)c1cccs1
inactive: [1] 1.6% | [2] -3.2% | [3] 12.6% | [4] -12.1% | [5] 5.1% | [6] -0.6%

O=C1c2ccccc2C2NCCCN12 (stereo not drawn)
inactive: [1] -2.55% | [2] -12.3% | [3] -0.4% | [4] -5.65% | [5] -3.55% | [6] 0.9%

Cc1ccccc1NC(=O)CS
inactive: [1] 17.6% | [2] 31.9% | [3] 31.2% | [4] -21% | [5] 29.2% | [6] 33.2%

OCCCN1CCN(CCO)CC1
inactive: [1] -42% | [2] -14.8% | [3] -12.7% | [4] -48.9% | [5] 4.25% | [6] -2.25%

Nc1[nH]n(-c2ccccc2)c(=O)c1/C=N/C(=S)NC1CCCCC1
inactive: [1] -79% | [2] -43.7% | [3] -61% | [4] -63.2% | [5] -47.8% | [6] -67.9%

COC(=O)CC#N
inactive: [1] -13.3% | [2] 4.9% | [3] 10.1% | [4] -2.75% | [5] -1.2% | [6] -13.3%

CN(C)CCOC(=O)Nc1ccccc1C(F)(F)F
inactive: [1] 16.1% | [2] -8.1% | [3] 17.1% | [4] 21.8% | [5] 19.8% | [6] 12.2%

Cc1ccccc1NC(=O)/C=C\C(=O)O
inactive: [1] 8.9% | [2] -10.3% | [3] -0.7% | [4] 10.1% | [5] -14.4% | [6] 10.2%

CC(=O)OC1COC(N2C(=O)C(=O)c3cc(Br)c([N+](=O)[O-])cc32)C(OC(C)=O)C1OC(C)=O (stereo not drawn)
inactive: [1] 14.3% | [2] 12.2% | [3] -10.6% | [4] -1.9% | [5] -9.6% | [6] 1.3%

O=C(CCCO)c1nc2ccccc2s1
inactive: [1] -2.5% | [2] 12.9% | [3] 2.8% | [4] -8.55% | [5] 11.8% | [6] 4.7%

Nc1ccc(S(=O)(=O)NC(=O)NCc2ccccc2)cc1
inactive: [1] 0.7% | [2] -5% | [3] 3.5% | [4] -33% | [5] -10.6% | [6] -9.55%

Nc1ccc2cn[nH]c2c1
inactive: [1] 3.5% | [2] -11.6% | [3] -6.95% | [4] -10.4% | [5] 5.8% | [6] -2%
